Results taken from the supplement of paper PMC3898565.
± gives the uncertainty stated by the source.

System: U87
Experiment: cell viability relative to vehicle control; higher = less growth inhibition (less active)
Conditions: 10 µM; 72 h
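Also: viable cell number estimated from Alamar Blue fluorescence read at 560/90, part of a single-dose primary screen of an FDA-approved drug library.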

Compound	cell viability [%]
CCCCC[C@H](O)/C=C/[C@H]1[C@H](O)CC(=O)[C@@H]1CCCCCCC(=O)O [Prostaglandin E1]	105.7 ± 0.69
NC1CCN(c2nc3c(cc2F)c(=O)c(C(=O)O)cn3-c2ccc(F)cc2F)C1 (centres undefined)	98.01 ± 0.56
CCN1CCC[C@H]1CNC(=O)c1cc(S(N)(=O)=O)ccc1OC	102 ± 3.2
CC(COc1ccccc1Cc1ccccc1)N1CCCCC1 (centres undefined)	102.4 ± 0.48
CC(C)(C)NC(=O)[C@@H]1CN(Cc2cccnc2)CCN1C[C@@H](O)C[C@@H](Cc1ccccc1)C(=O)N[C@H]1c2ccccc2C[C@H]1O	105.6 ± 0.74
Clc1cccc(Cl)c1NC1=NCCN1	108 ± 2.8
Cc1ncc([N+](=O)[O-])n1CCO	104 ± 1.2
Cc1[nH]cnc1CN1CCc2c(c3ccccc3n2C)C1=O	93.5 ± 2.2
Cc1ccsc1C(=CCCN1CCC[C@@H](C(=O)O)C1)c1sccc1C	104 ± 1.1
Clc1ccc2c(c1)CCc1cccnc1C2=C1CCNCC1	101.5 ± 0.94
C[C@]12CCC(=O)C=C1CC[C@@H]1[C@@H]2C(=O)C[C@@]2(C)[C@H]1CC[C@]2(O)C(=O)CO	102 ± 2.8
COC(=O)C1=C(C)NC(C)=C(C(=O)OC2CCCN(Cc3ccccc3)C2)C1c1cccc([N+](=O)[O-])c1 (centres undefined)	104 ± 1.2
O=c1[nH]c(=O)n(C2CCCO2)cc1F (centres undefined)	96.728 ± 0.044
CN(C)CCCSc1ccccc1NC(=O)/C=C/c1ccccc1 [Cinanserin]	103.3 ± 0.66
CC(=O)O[C@]1(C(C)=O)CC[C@H]2[C@@H]3C=C(C)C4=CC(=O)CC[C@]4(C)[C@H]3CC[C@@]21C	101 ± 1.2
O=C(O)CCc1nc(-c2ccccc2)c(-c2ccccc2)o1	129 ± 2.2
C[C@@H]1C[C@H]2[C@@H]3CCC4=CC(=O)C=C[C@]4(C)[C@@]3(F)[C@@H](O)C[C@]2(C)[C@H]1C(=O)CO	106 ± 0.2
C[C@]12CCC(=O)C=C1CC[C@@H]1[C@@H]2CC[C@@]2(C)[C@H]1CC[C@]2(O)C(=O)CO	103.8 ± 0.18
CCS(=O)(=O)CCn1c([N+](=O)[O-])cnc1C	101 ± 1.7
CC(=O)O[C@H]1C[C@@H]2CC[C@@H]3[C@H](CC[C@@]4(C)[C@H]3C[C@H]([N+]3(C)CCCCC3)[C@@H]4OC(C)=O)[C@@]2(C)C[C@@H]1N1CCCCC1	103.2 ± 0.3

Compound	cell viability [%]
CC(C)[C@H]1CC[C@H](C(=O)N[C@H](Cc2ccccc2)C(=O)O)CC1	108 ± 1.6
Cc1c(O)cccc1C(=O)N[C@@H](CSc1ccccc1)[C@H](O)CN1C[C@H]2CCCC[C@H]2C[C@H]1C(=O)NC(C)(C)C	102.1 ± 1
COc1ccccc1N1CCN(CC(O)COc2cccc3ccccc23)CC1 (centres undefined)	99.6 ± 1.9
CN1CCN(C2=Nc3ccccc3Oc3ccc(Cl)cc32)CC1 [Loxapine]	102 ± 1.6
Nc1nc(N)nc(-c2cc(Cl)ccc2Cl)n1	95.63 ± 0.69
C#C[C@]1(O)CC[C@H]2[C@@H]3CCC4=CC(=O)CC[C@@H]4[C@H]3CC[C@@]21CC	105.5 ± 0.58
CC[C@@H]1C(=O)OC[C@@H]1Cc1cncn1C	101 ± 0.86
N[C@@H](C(=O)N[C@@H]1C(=O)N2C(C(=O)O)=C(CSc3cn[nH]n3)CS[C@H]12)c1ccc(O)cc1	105 ± 2.1
C[C@@H]1C[C@H]2[C@@H]3C[C@H](F)C4=CC(=O)C(Cl)=C[C@]4(C)[C@@]3(F)[C@@H](O)C[C@]2(C)[C@@]1(O)C(=O)CO	102.1 ± 0.4
COc1cccc2c1C(=O)c1c(O)c3c(c(O)c1C2=O)C[C@@](O)(C(=O)CO)C[C@@H]3O[C@H]1C[C@H](N)[C@@H](O)[C@H](C)O1	23.3 ± 0.39
CC(=O)CCCCn1c(=O)c2c(ncn2C)n(C)c1=O [Pentoxifylline]	101.9 ± 0.75
CN(C)CC/C=C1/c2ccccc2COc2ccc(CC(=O)O)cc21	95.88 ± 0.86
CCC(C)n1ncn(-c2ccc(N3CCN(c4ccc(OCC5COC(Cn6cncn6)(c6ccc(Cl)cc6Cl)O5)cc4)CC3)cc2)c1=O (centres undefined)	21.4 ± 2.1
O=C(CCCN1CCC(O)(c2ccc(Cl)cc2)CC1)c1ccc(F)cc1 [Haloperidol]	107.5 ± 0.44
Nc1nc(Cl)nc2c1ncn2[C@H]1C[C@H](O)[C@@H](CO)O1	35.4 ± 1.4
C[C@@H]1CN(CCCn2c3ccccc3c3ccccc32)C[C@H](C)N1 [Rimcazole]	109 ± 1.3
Cc1ccc(O)c([C@H](CCN(C(C)C)C(C)C)c2ccccc2)c1	103.8 ± 0.47
CN(C)CCN(Cc1ccccc1)c1ccccn1	96.4 ± 2.6
CN=C(N)NCCC[C@H](N)C(=O)O [L-Ornithine, N5-[imino(methylamino)methyl]-[CAS]]	104.9 ± 0.88
